From PubChem
D1 ag: human D1 receptor agonism. 1% of 360,000 active. HEK293 T-REx D1 cells, calcium flux, agonist mode. activation, % at 2 µM
Target sequence (P21728 whole entry, looked up): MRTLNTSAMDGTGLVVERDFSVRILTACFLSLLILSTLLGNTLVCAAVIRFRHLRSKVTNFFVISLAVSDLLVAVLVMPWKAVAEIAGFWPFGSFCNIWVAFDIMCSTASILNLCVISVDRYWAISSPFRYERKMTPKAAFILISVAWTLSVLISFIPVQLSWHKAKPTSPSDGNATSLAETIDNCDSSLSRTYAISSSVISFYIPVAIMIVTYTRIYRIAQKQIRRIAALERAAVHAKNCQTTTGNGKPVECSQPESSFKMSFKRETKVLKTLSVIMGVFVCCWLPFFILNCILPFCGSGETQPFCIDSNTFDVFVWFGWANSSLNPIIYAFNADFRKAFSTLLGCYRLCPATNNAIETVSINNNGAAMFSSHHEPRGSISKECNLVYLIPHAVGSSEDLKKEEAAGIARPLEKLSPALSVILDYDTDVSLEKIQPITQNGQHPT
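Inducible HEK293 T-REx D1 cells, force-coupled to calcium signalling, were plated at 4000 cells/well with tetracycline and held overnight at 30 C. After no-wash calcium dye loading, compound-evoked calcium rise over 180 s flagged agonists.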
D1 antagonist: antagonists of human D1 dopamine receptor | activity change, negative = inhibition, % at 10 µM | HEK293 TREx D1 cells, calcium flux, dopamine EC80; hits give low values | P21728 | 3.2% of 360,000 active | AID 504652; in the data active = activity change below about -30%
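HEK293 T-REx cells expressing inducible, force-coupled D1 receptor; no-wash Ca dye, 30–90 min RT. Cmpd → 180 s read at 1 Hz → EC80 DA → 180 s read.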
D1 PAM: potentiators of human D1 dopamine receptor; HEK293 TREx D1 cells, calcium flux, dopamine EC20 potentiation; potentiation, % at 10 µM; 0.036% of 360,000 active; AID 504651; in the data active = potentiation above about 30%
Epigenetic derep: derepresses silenced GFP reporter in murine cells; murine LDR cells, GFP reporter derepression, 30 h; Potency, µM (titrated, usually from 53.9 µM), most hits filed as activators; 0.2% of 280,000 active; active = well fitted activation curve with a large enough effect; also: nearly all actives have a fitted effect of over 60% in size
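Readout is the number of GFP-expressing murine LDR cells, counted by cytometry following washing. Cells were treated with compound for 30 h at 37 C; the stably integrated CMV-GFP locus is normally silent.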
TRHR agonist: agonists of human TRH receptor; activation, % at 2 µM; P34981; TRHR cells, calcium flux fluo-8, FDSS agonist mode; 0.18% of 360,000 active; AID 493084
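Fluo-8-loaded TRHR cells; 10 s baseline, compound added, kinetic Ca2+ fluorescence read 1/s, agonist mode.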
TRHR PAM: allosterically enhances the human TRH receptor. enhancement, % at 2 µM. TRHR cells, fluo-8 calcium fluorescence, EC20 TRH enhancement. 0.66% of 360,000 active. P34981; in the data active = enhancement above about 30%
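Enhancer read-out: after compound pinning and an initial kinetic agonist-mode read, an EC20 of TRH (10 nM final) was injected and fluo-8 calcium signal (Ex 480/Em 530) followed at 1 s/cycle for 100 cycles in TRHR-expressing cells.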
A number is an active result; . = inactive; ? = inconclusive; / = not tested or not shown; [ ] = another dose, or the depositor's remark. Sampled rows, rich in hits. Any-hit rate of the full collection: about 4.6%. Rule as the data show it, unless noted: active = activation above about 30%; inactive = the rest.

SMILES | D1 ag | D1 antagonist | D1 PAM | Epigenetic derep | TRHR agonist | TRHR PAM
COc1cc(NC(=O)c2c(-c3ccc(C)cc3)nnc3ccccc23)cc(OC)c1OC | . | . | . | ? | . | .
O=C(NCc1ccc2c(c1)OCO2)c1ccc(CSCc2ccc(Cl)cc2)o1 | . | -34.0 | . | . | . | .
Cn1nc(C(F)(F)F)c(-c2ccc(Br)cc2)c1NC(=O)Nc1ccc(F)cc1F | . | -34 | . | . | . | .
O=c1c2cccnc2[nH]c(=S)n1CCCN1CCN(c2ccccc2F)CC1 | . | . | . | . | . | .
CNCCCC1c2ccccc2C=Cc2ccccc21 | 43 | . | . | . | . | .
COc1ccc(C2CC(c3ccccc3)=NN2C(=O)COC(=O)c2cc(S(=O)(=O)N3CCOCC3)ccc2Cl)cc1 (centres undefined) | . | . | . | . | . | 40
O=C(O)CNC(=O)c1ccccc1 | . | -34.1 | . | . | . | .
CC(C)[C@@H]1[C@H]2CC[C@H](C2)[C@H]1N | / | / | / | . | / | /
Cc1ccc(S(=O)(=O)c2nnn3c2nc(NCc2cccs2)c2sccc23)cc1C | . | -59.0 | . | . | . | .
N=C1/C(=C\c2coc3ccccc3c2=O)C(=O)N=C2SC(c3ccncc3)=NN12 | 255.5 | -31.4 | . | . | 145.8 | 32.5
O=S(=O)(NCC(c1ccco1)N1CCCCC1)c1ccccc1C(F)(F)F (centres undefined) | . | -41.9 | . | / | . | .
COc1cccc(N2CCN(c3ncnc4c3[nH]c3ccc(F)cc34)CC2C)c1 (centres undefined) | . | -35 | . | . | . | .
CCN(CC)C(=O)CSc1nc(-c2cccs2)cc(-c2cccs2)c1C#N | . | . | . | 35µM | . | .
CN(C)CCNC(=O)CN1C(=O)COc2ccc(S(=O)(=O)N3CCCC3)cc21 | . | . | . | . | . | .
CCOC(=O)c1cccc(NC(=O)c2ncoc2-c2ccco2)c1 | . | -39 | . | . | . | .
CC(C)OC(=O)c1cc2c(OC[C@@H](O)CNC(C)(C)C)cccc2[nH]1 | / | / | / | . | / | /
COc1cc(CNC2CCCC2)c(Br)cc1OC1CCCC1 | . | -30.2 | . | . | . | .
COc1ccc(C(=O)NC2CC2)cc1OC1CCN(Cc2cc(C)c(C)cc2C)CC1 | . | -85.7 | . | / | . | .
CC(Sc1nnnn1C)C(=O)Nc1ccccc1 (centres undefined) | . | . | . | . | . | .
COC(=O)c1ccc(-n2c(/C=C\c3cccc(Br)c3)nc3ccccc3c2=O)cc1 | . | -32 | . | . | . | .
COc1cccc(-c2nc3ccc(O)cc3c(=O)o2)c1 | . | . | . | . | . | 35.8
O=C(C/C=N\OCc1ccc([N+](=O)[O-])cc1)Nc1ccccc1 | . | . | . | . | . | .
CCCCc1ccc(S(=O)(=O)N2CCN(C(=O)c3ccco3)CC2)cc1 | . | -31 | . | . | . | .
Cc1ccc2c(c1)-c1onc(C(=O)N(C)c3ccc(F)cc3)c1CO2 | . | . | . | . | . | .
CC(=O)Nc1ccc(NC(=O)CSc2cn(CC(=O)N(C(C)C)C(C)C)c3ccccc23)cc1 | . | . | . | . | . | .
SMILES | D1 ag | D1 antagonist | D1 PAM | Epigenetic derep | TRHR agonist | TRHR PAM
CCOC(=O)Cn1c(=O)n(CC2CCCO2)c2nc(-c3ccc(CC)cc3)nc(C(N)=O)c21 (centres undefined) | . | . | . | . | . | .
CC1SC(=NC(=O)C(C)N2C(=O)c3ccccc3C2=O)NC1=O (centres undefined) | . | -34.1 | . | . | . | .
O=C(CCc1ccccc1)N1CCN(S(=O)(=O)c2cccs2)CC1 | . | -39.7 | . | / | . | .
O=C(O)c1ccccc1NS(=O)(=O)c1ccc(F)c(Cl)c1 | / | / | / | . | / | /
CCOc1ccc(C(=O)Nc2ccc3nc(SCC(=O)N4CCc5ccccc54)sc3c2)cc1 | . | . | . | ? | . | .
CCc1ccc(/C=N/n2c(COc3ccccc3)n[nH]c2=S)cc1 | 60.7 | . | . | / | . | .
COc1ccc(-c2nc3ccccc3s2)cc1NC(=O)c1ccccc1OC | . | . | . | . | . | 34.2
Cc1ccc(NC(=O)C2OCCc3ccccc32)cc1 (centres undefined) | . | . | . | . | . | .
CN(C)C(=O)N1CCC(C(=O)NCc2ccc(F)cc2)CC1 | . | . | . | . | . | .
CCCCCc1cc(=O)oc2c(C(CCN3CCCC(C)C3)c3cc(OC)c(OC)c(OC)c3)c(OC)cc(OC)c12 (centres undefined) | . | -47 | . | . | . | .
COc1cc(OC)c2c(C)cc(=O)oc2c1C(CCN1CCOCC1)c1ccc2c(c1)OCO2 (centres undefined) | . | -68 | . | . | . | .
